Consider 52 compounds from PubChem BioAssay AID1458 (National Center for Advancing Translational Sciences (NCATS), 2008).

SMILES strings stand for the structures. Out of some 210,000 compounds screened, about 5,900 (2.8%) were called active. Another 5% or so got no clear call; they are omitted. This excerpt belongs to a sample that is enriched for actives. Values without a mark were called inactive. Calls follow the shape of the dose curve; as a rule, active = well fitted activation curve with a large enough effect; inconclusive = small, poorly fitted or top-dose-only effect; inactive = no such curve, though single readings can be large or run the other way.
Potency is read from the fitted curve at half-maximal effect.

The assay is described as follows: qHTS Assay for Enhancers of SMN2 Splice Variant Expression. Also: nearly all actives have a fitted effect of over 55% in size. As to activity change, positive = activation: % of control where 0% means no effect. Particulars: HEK293 SMN2-luciferase splicing reporter, luminescence, 30-36 h; series mostly up to 46.1 µM; activity change, positive = activation: at the top concentration. The source says:
NIH Chemical Genomics Center [NCGC] NIH Molecular Libraries Probe Production centers Network [MLPCN] MLPCN Grant: R03 MH084179-01 Assay Submitter (PI): Elliot Androphy NCGC Assay Overview: Spinal muscular atrophy (SMA) is caused by insufficient levels of the survival motor neuron protein SMN. The SMN locus on chromosome 5q13 contains two inverted copies of SMN called SMN1 and SMN2 which are 99% identical at the amino acid level. SMN1 is a fully functional protein and SMN2 skips exon 7 90% of the time. Skipping of exon 7 produces non-functional protein product. 10% of the SMN2 protein includes exon 7 and is fully functional. In the SMA disease state, mutations in the SMN1 locus are the cause of the disease state. Because only 10% of SMN2 is of the fully functional form, it is not sufficient to overcome the deficiency produced by the loss of the SMN1 product. A therapy that either increase the amount of SMN2 product made or to increase the inclusion of exon 7 has been proposed for the treatment of SMA. We have designed an assay to identify small molecules that can increase the amount of functional SMN2 product by appending a luciferase reporter gene after the native SMN2 gene, such that inclusion of exon 7 in the expressed product places the luciferase sequence in frame, thus generating functional luciferase enzyme.
NCGC Assay Protocol Summary: This screen utilizes a luciferase reporter gene assay, combining the promoter and splicing based cassettes in tandem with the major portion of the native SMN2 cDNA, and then transfected into HEK293 cells. Compounds that increase luciferase signal presumably enhance expression of the functional SMN2 splice variant. Passaging media contained DMEM w/ glutamax (+phenol red) 10% FCS, 1x pen/strep, 200 ug/ml hygro, 1x sodium pyruvate. Assay media contained DMEM w/ glutamax (-phenol red) 10% FCS, 1x pen strep, 1x pyruvate Sequence, Parameter, Value, Description (1) Cells, […], 2000 cells/well, 1536 TC treated White solid bottom plate (2) Time, 10-12 hours, 37C 5% CO2 (3) Compound, 23 nl, MLSMR Library (4) Control Compound, 23 nL, Sodium butyrate st 4.5mM (final) conc (5) Time, 30-36 hours, 37C 5% CO2 (6) Reagent, 3 ul, One Glo (TM) from Promega (7) Time, 5-15 minutes, Room temp (8) Detector, Viewlux: luminescent read, 60 second integration, high speed 2x binning Keywords: Spinal muscular atrophy, SMA, SMN2, high throughput screening, MLSMR, MLPCN, NIH Roadmap, qHTS and NCGC
(Quantitative high-throughput screening tests each substance at several concentrations.)
On to `O=C(Nc1ccc(-c2nnc(-c3ccccc3)o2)cc1)C1CCCO1` (configuration not stated), for which the Potency is 3.55 µM (active).

With `CCN(C(=O)Cn1cc(S(=O)(=O)N2CCN(c3ccccc3F)CC2)c2ccccc2c1=O)c1ccc(C)c(C)c1`, the “activity change, positive = activation” value was 7.16%. With `COc1ccc2[nH]c(=O)c(-c3noc(-c4ccc(F)cc4)n3)cc2c1`, the “activity change, positive = activation” value was 17%. On to `Cc1ccc(Cn2c(C)c3cnn(CC(=O)NCc4ccccc4)c(=O)c3c2C)cc1`, for which the “activity change, positive = activation” value is -1.41%. As to `O=C(C(=O)N1CCc2ccccc2C1)N1CCc2ccccc2C1`, the “activity change, positive = activation” value was 10.9%. As for `COc1ccc2c(c1)CCc1c(C(=O)Nc3c(C)n(C)n(-c4ccccc4)c3=O)noc1-2`, the “activity change, positive = activation” value was -28%. `COc1ccc(C2NC(=O)N(C)C3=C2C(=O)N(c2ccc(C(=O)O)cc2)C3)cc1` (configuration not stated): the “activity change, positive = activation” value was -7.2%.

As for `COc1ccccc1NC(=O)CSc1oc(-c2ccco2)nc1S(=O)(=O)c1ccc(Br)cc1`, the “activity change, positive = activation” value was 2.03%.

Regarding `CC(=O)c1c(C)[nH]c(C(=O)NCc2ccc(C)cc2)c1C`, the “activity change, positive = activation” value is -0.462%.

`CC(CCCc1ccccc1)NC(=O)c1nn(-c2ccc(Cl)cc2)nc1CO` (configuration not stated): the “activity change, positive = activation” value is -47.2%. As for `O=C(CCc1ccccc1)Nc1cccc(-c2nnc(-c3ccco3)o2)c1`, the Potency is 12.6 µM (active). Take `O=C(/C=C/c1cnc2ccccc2n1)NC1CCCCCC1`: the Potency was 11.2 µM (active). For `COc1ccc(-c2nc(CCNC(=O)c3ccc(Br)o3)cs2)cc1`, the “activity change, positive = activation” value is -57.5%.

Regarding `COCCn1c(CCC(=O)Nc2cc(C)ccc2C)nc2cccnc21`, the “activity change, positive = activation” value is 7.93%. As for `Cn1nc(-c2ccccc2)c(-c2ccccc2)c(C(=O)Nc2ccc(S(N)(=O)=O)cc2)c1=O`, the “activity change, positive = activation” value is 8.83%. On to `CC(=C/c1ccccc1)/C=N/NC(=O)c1cc(C)oc1C`, for which the Potency was 15.8 µM (active). Consider `CCSc1ncc(Cl)c(C(=O)Nc2c(C(=O)c3ccccc3)oc3ccccc23)n1`, for which the “activity change, positive = activation” value is 4.69%. Consider `COc1ccccc1Nc1cc(C(=O)NCCCN(C)C2CCCCC2)c2ccccc2n1`, for which the “activity change, positive = activation” value is -53.1%. Take `COc1ccccc1NC(=O)c1ccc(C)s1`: the Potency is 12.6 µM (active). As to `NC(=O)N1CCc2ccccc21`, the “activity change, positive = activation” value was -6.27%. `COc1ccc(-c2csc(Cc3nc(O)cs3)n2)cc1`: the Potency is 11.2 µM (active).

For the compound `CCOC(=O)c1ccc(NC(=O)c2csc3c2CCCCC3)cc1`, the “activity change, positive = activation” value is -16.6%.

Take `Cc1ccccc1Nc1nnc(SCC(=O)c2cc3ccccc3o2)s1`: the “activity change, positive = activation” value is -3.61%.

As to `C(=N\Nc1ccc2ccccc2n1)/c1ccc2c(c1)OCO2`, the “activity change, positive = activation” value is -36.4%. As to `Cc1cc(N/C=C\C(=O)c2ccc(Cl)c(Cl)c2)no1`, the “activity change, positive = activation” value is 10.9%. `COc1ccc(NC(=O)CSC2=Nc3ccccc3C3=NC(CC(=O)NCc4ccccc4OC)C(=O)N23)cc1Cl` (configuration not stated): the “activity change, positive = activation” value is 7.19%.

As to `COC(=O)CCC(=O)N1CCCC(CO)(Cc2ccccc2)C1` (configuration not stated), the Potency is 14.1 µM (active). For `COc1c(C)cccc1C(=O)Nc1cc(Cl)ccc1N1CCOCC1`, the “activity change, positive = activation” value is 11.4%. Turning to `CC(=O)OC(C(=O)NC1CCCCC1)c1ccccc1` (configuration not stated), the “activity change, positive = activation” value is 8.55%. Turning to `Cc1csc(NC(=O)Nc2ccccc2[N+](=O)[O-])n1`, the Potency was 5.62 µM (active).

In the case of `COc1ccc(-c2nnco2)cc1OC`, the “activity change, positive = activation” value was -2.06%. `Cc1c(-c2ccccc2)n[nH]c1C(=O)N=Nc1c(O)[nH]c2ccccc12`: the Potency is 20 µM (active). `CCCCN1C(=O)c2[nH]nc(-c3ccccc3O)c2C1c1cccc(OCc2ccccc2)c1` (configuration not stated): the “activity change, positive = activation” value is -11.7%.

As to `Cc1ccc(C(=O)NC2CCN(C(=O)N3CCOCC3)CC2)cc1`, the “activity change, positive = activation” value is -9.36%. In the case of `O=C(NCC1CCC(C(=O)O)CC1)OCc1ccccc1` (configuration not stated), the “activity change, positive = activation” value is -2.66%.

As to `CCCN1CCN(CCCNC(=O)CN2C(=O)COc3ccccc32)CC1`, the “activity change, positive = activation” value was 1.45%. On to `COc1ccc2nc(Nc3nc(-c4cc5ccccc5oc4=O)cs3)sc2c1`, for which the “activity change, positive = activation” value is 4.66%. Still for that read-out and setting: as for `FC(F)(F)c1cc(Nc2nc3ccccc3c3nncn23)ccc1Cl`, the figure is -29.6%. For the compound `Cc1ccn(-c2cccc(-n3ccc(C)n3)n2)n1`, the Potency is 7.94 µM (active).

`CN1C(=O)/C(=C/C=C2\SCCN2C)OC1=S`: the Potency was 12.6 µM (active).

Turning to `Cc1ccc(NC(=O)NC(C)c2c(-n3cccc3)sc(C)c2C)c(C)c1` (configuration not stated), the “activity change, positive = activation” value was -3.47%. For the compound `Cc1cc(C)cc(NC(=O)Cc2csc(C)n2)c1`, the “activity change, positive = activation” value is -8.87%. On to `COc1ccccc1NC(=O)c1oc2ccccc2c1NC(=O)C(C)C`, for which the “activity change, positive = activation” value was -16.2%. `Cc1ccc(NC(=S)NC(=O)c2ccc(-c3ccccc3)cc2)c(C)c1`: the “activity change, positive = activation” value was -42.6%. With `CC(C)CC(NS(=O)(=O)c1ccc2c(c1)oc(=O)n2C)C(=O)NCc1ccccc1Cl` (configuration not stated), the “activity change, positive = activation” value is 4.01%.

As to `NC(=O)COC(=O)/C=C/c1ccc2ccccc2n1`, the “activity change, positive = activation” value is 4.91%.

On to `O=C(Nc1ccc(Br)cn1)c1ccc([N+](=O)[O-])cc1Cl`, for which the Potency was 7.08 µM (active). In the case of `CCc1ccc(C2CC(=O)c3c([nH]c(C(=O)OCc4ccc(C)cc4)c3C)C2)cc1` (configuration not stated), the “activity change, positive = activation” value is 6.39%.

For the compound `O=C(O)Cc1ccc(NC(=O)c2cccs2)cc1`, the “activity change, positive = activation” value is -4.84%. As to `COc1ccc2nc(/N=C(\N)NC(=O)Nc3ccccc3)nc(C)c2c1`, the “activity change, positive = activation” value was -13.2%. Still for that read-out and setting: under `CCN(CC)c1ccc(C2C(C(N)=O)=C(C)Nc3nc(SCc4ccccc4)nn32)cc1` (configuration not stated) stands 7.44%. In the case of `Cn1c(=O)c2c(nc(Oc3ccc(C#N)cc3)n2Cc2ccc(Cl)cc2Cl)n(C)c1=O`, the “activity change, positive = activation” value is -11.5%.
